# According to PubChem BioAssay:
# “And” between values parts separate entries of the source, which are not always exact repeats. Identical values can stand only once. Results filed as inconclusive are left out. For some of these results: Potency and affinity values are given separately. The source made the active and inactive calls.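 Rule for the calls, unless noted: active = compounds whose cell count with miR-34 switched on is under 0.7 times the count with it off; inactive = the rest.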
# How the values were obtained:
# [1] = target: 6-phosphogluconate dehydrogenase, decarboxylating (Homo sapiens) (UniProt P52209); test: 6PGD enzyme inhibitors, primary screen, biochemical, human, recombinant enzyme, NADPH absorbance (AID 1159550;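 active = at least 20% inhibition of 6-phosphogluconate dehydrogenase activity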); conditions: recombinant 6PGD, NADPH absorbance 341 nm; at 10 µM; stronger effect = higher value
# Chain of 6-phosphogluconate dehydrogenase, decarboxylating (Homo sapiens) (P52209 whole entry, looked up): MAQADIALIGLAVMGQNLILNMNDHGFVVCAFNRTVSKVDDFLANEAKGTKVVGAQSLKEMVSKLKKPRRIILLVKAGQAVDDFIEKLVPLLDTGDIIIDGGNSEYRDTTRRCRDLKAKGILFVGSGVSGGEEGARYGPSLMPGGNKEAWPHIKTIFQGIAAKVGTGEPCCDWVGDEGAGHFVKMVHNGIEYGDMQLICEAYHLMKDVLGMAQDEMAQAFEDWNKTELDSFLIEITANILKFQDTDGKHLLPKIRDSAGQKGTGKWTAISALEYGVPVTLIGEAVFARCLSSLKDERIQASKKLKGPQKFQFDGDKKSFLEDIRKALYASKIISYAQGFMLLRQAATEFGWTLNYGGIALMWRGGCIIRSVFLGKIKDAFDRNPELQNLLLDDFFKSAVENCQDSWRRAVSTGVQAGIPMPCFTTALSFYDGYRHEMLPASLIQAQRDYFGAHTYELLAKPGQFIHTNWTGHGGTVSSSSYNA
# [2] = differential killing of epithelial or mesenchymal cells, primary screen, imaging, PC-3E GFP, TEM4-18 mCherry, co-culture (AID 1345086;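 active = compounds killing one labelled cell type while sparing the other, by normalised counts and ratio limits, not self-fluorescent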;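 for all read-outs here: cells exposed to compound for 72 h before imaging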;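 for red/green cell ratio (normalised): normalised mesenchymal count divided by normalised epithelial count so high means epithelial killing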); conditions: imaging cell counts, at 1 µM; for red/green cell ratio (normalised): actives lie on both sides, counts scaled to control wells, 1 = unselective
# [3] = sensitizers of A549 cells to miR-34 induction, primary screen, imaging, A549 dox-inducible miR-34, nuclei and caspase counts (AID 1347080); conditions: A549 miR-34 inducible, Hoechst nuclei count, 48 h
# [4] = survival rescue of mitochondrial mutant cells in low glucose, primary screen, MELAS cybrids, Rieske KO mouse fibroblasts, CellTiter-Glo (AID 1508586;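 active = mean z-score across replicates of 1.96 or higher in either the MELAS or the Rieske mutant cell line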;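 note: z relative to plate mean and SD of compound and empty wells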)
# [5] = target: Mitogen-activated protein kinase 7 (Homo sapiens) (UniProt Q13164); test: ERK5 transactivation activators in reporter cells, primary screen, cell-based, HTS (AID 1508626;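 active = luciferase signal above three times the same-plate solvent-only control wells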;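 note: luciferase driven by Gal4-ERK5 fusion binding five Gal4 sites before minimal TATA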); conditions: HeLa Gal4-ERK5 transactivation, 18 h, at 5 µM, stronger effect = higher value
# Chain of Mitogen-activated protein kinase 7 (Homo sapiens) (Q13164 whole entry, looked up, the tested form may be a part): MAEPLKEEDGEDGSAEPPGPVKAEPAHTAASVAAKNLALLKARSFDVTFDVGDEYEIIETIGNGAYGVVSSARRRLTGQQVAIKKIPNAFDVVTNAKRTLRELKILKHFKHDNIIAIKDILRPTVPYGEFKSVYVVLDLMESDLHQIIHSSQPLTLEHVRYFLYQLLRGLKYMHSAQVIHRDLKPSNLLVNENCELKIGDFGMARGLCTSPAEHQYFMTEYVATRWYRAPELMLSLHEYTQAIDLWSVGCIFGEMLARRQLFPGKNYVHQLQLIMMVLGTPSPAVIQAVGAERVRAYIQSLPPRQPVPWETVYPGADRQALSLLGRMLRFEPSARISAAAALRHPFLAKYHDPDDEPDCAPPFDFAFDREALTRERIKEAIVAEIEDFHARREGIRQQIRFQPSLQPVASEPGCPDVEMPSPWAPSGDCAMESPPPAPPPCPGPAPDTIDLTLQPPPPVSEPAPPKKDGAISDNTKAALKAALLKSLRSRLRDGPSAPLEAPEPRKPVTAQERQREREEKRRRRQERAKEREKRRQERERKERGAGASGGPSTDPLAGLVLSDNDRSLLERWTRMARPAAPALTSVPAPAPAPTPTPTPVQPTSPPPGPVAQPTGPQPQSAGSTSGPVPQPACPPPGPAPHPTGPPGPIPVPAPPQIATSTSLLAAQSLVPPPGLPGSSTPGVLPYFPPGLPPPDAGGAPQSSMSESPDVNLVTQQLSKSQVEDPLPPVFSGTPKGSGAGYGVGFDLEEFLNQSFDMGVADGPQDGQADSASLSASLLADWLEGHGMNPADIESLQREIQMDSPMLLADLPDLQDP
# [6] = viability rescue of complex I mutant cybrids, primary screen, cell-based, galactose medium, ATP luminescence (AID 1645843;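 active = z-score of at least 1.8 in each of two replicates, scored against plate mean and spread of sample wells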;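 note: positive z means more ATP and so rescue of galactose-driven cybrid death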); conditions: complex I mutant cybrid cells, 72 h, stronger effect = higher value
# [7] = ICB984 medulloblastoma cell growth inhibition, synergistic combos for chromothripsis tumors, cisplatin or BGB combos (AID 1671451; call rule not given here;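 note: cells exposed for 96 hours before readout; 0% = vehicle DMSO and 100% = killing by high DMSO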); conditions: ICB984 medulloblastoma cells, drug combinations, stronger effect = higher value
# [8] = liver-stage malaria parasite growth inhibition, primary screen, cell-based, HepG2, luciferase luminescence, HepG2 viability (AID 624349; in the data active = parasite load remaining mostly below about 12%, no sharp cut-off; inactive = mostly above about 10%;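 note: 100% = mean of DMSO negative control wells on the same plate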); conditions: P. berghei liver stage in HepG2, luciferase luminescence, concentration not given here; parasite load remaining: stronger effect = lower value; viability: measured here: HepG2 viability without parasites
# [9] = growth inhibition of DIPG glioma cells, dose response, cell-based, SU-DIPG-XIII, MIPE4.0, CellTiter-Glo, qHTS (AID 1347061; cut-off not given, nearly all actives have AC50 up to about 37 µM;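 note: cells exposed to compound for 48 hours before readout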); conditions: SU-DIPG-XIII viability, CellTiter-Glo ATP luminescence
# [10] = growth inhibition of DIPG glioma cells, dose response, cell-based, JHH-DIPG-1, MIPE4.0, CellTiter-Glo, qHTS (AID 1347062; cut-off not given, nearly all actives have AC50 up to about 27 µM); conditions: JHH-DIPG-1 viability, CellTiter-Glo ATP luminescence
# [11] = polyglutamine-triggered caspase-3 activation inhibitors, cell-based (AID 1583); conditions: polyglutamine-induced caspase-3 activation, cell assay; stronger effect = higher value;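 tested at 10 µM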
# [12] = suppressors of polyQ aggregation in yeast, 75Q-TubU reporter (AID 1593); conditions: Yeast 75Q polyglutamine aggregation reporter
# [13] = rescue of polyQ-huntingtin neuronal dysfunction in worms, whole organism, C. elegans mechanosensory neurons, N-terminal huntingtin (AID 1599); conditions: touch response, stronger effect = higher value
# [14] = inhibitors of mitochondrial cytochrome c release, biochemical, purified mitochondria (AID 1603); conditions: stronger effect = lower value;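 note: mouse liver mitochondria challenged with calcium chloride; signal normalized to the plate average as 100%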
# [15] = inhibitors of polyQ protein aggregation (AID 1604); conditions: polyglutamine-induced protein aggregation inhibition assay; stronger effect = higher value; tested at 2.5 µM
# [16] = enhancers of glutamate uptake in motor neurons, MN-1 cell line (AID 1612); conditions: MN-1 motor neuron cells, stronger effect = higher value;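 note: tested at 1 µM final; 0% = mean of DMSO vehicle wells on each plate; positive means more glutamate uptake than control and negative means less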
# [17] = reducers of polyQ inclusions in PC12 cells, cell-based, NGF-treated PC12, GFPQ80 (AID 1614); conditions: PC12 NGF-treated GFP-polyQ80 inclusion reduction;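 note: lower means fewer inclusions and 0 means no inclusions at all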
# [18] = suppressors of polyglutamine aggregation in yeast, 75Q-TubH (AID 1616); conditions: S. cerevisiae 75Q-TubH polyglutamine aggregation suppression; stronger effect = higher value
# [19] = measured here: epithelial PC-3E GFP cell survival
# [20] = measured here: mesenchymal TEM4-18 mCherry cell survival
# [21] = stronger effect = lower value, cell number ratio, induced over uninduced
# [22] = measured here: relative caspase fold change +Dox/-Dox
# [23] = measured here: total cells with miR-34 induction, stronger effect = lower value
# [24] = measured here: total cells without miR-34 induction
# [25] = MELAS cybrid survival, CellTiter-Glo 48 h, stronger effect = higher value
# [26] = Rieske KO mouse fibroblast survival, CellTiter-Glo 72 h
smiles,measurement,setting,value
O=c1c(O)c(-c2ccc(O)c(O)c2)oc2cc(O)ccc12,inhibition,[1],-3.55% (inactive)
same,red/green cell ratio (normalised),[2],1.02 (inactive)
same,normalised cell number,[2]; [19],1.04
same,normalised cell number,[2]; [20],1.06
same,fold change,[3]; [21],0.705 (inactive) and 0.857 (inactive)
same,fold change,[3]; [22],0.235 and 0.741
same,cell count,[3]; [23],4440 and 7100
same,cell count,[3]; [24],6300 and 8290
same,z-score,[4]; [25],-0.19 (inactive) and -0.5 (inactive)
same,z-score,[4]; [26],-0.897 and -0.252
same,luciferase signal,[5],56 AU (inactive)
same,z-score,[6],0.17 (inactive)
same,inhibition,"[7]; BGB IC20 combo, at 0.005 µM",-15.9%
same,inhibition,"[7]; BGB IC40 combo, at 0.005 µM",-16.9%
same,inhibition,"[7]; BGB IC40 combo, at 0.05 µM",-3.67%
same,inhibition,[7]; at 0.5 µM,-24.7% (inactive)
same,inhibition,"[7]; cisplatin combo, at 0.05 µM",-3.67%
same,inhibition,"[7]; cisplatin combo, at 0.5 µM",-43.4%
same,inhibition,"[7]; cisplatin combo, at 5 µM",-7.32%
same,inhibition,"[7]; measured here: 5 uM single agent, at 5 µM",-7.82%
COc1ccc(-c2coc3cc(O)ccc3c2=O)cc1,parasite load remaining,[8],260% (inactive)
same,viability,[8],88.5%
same,inhibition,[1],-6.94% (inactive)
same,red/green cell ratio (normalised),[2],0.93 (inactive)
same,normalised cell number,[2]; [19],1.23
same,normalised cell number,[2]; [20],1.14
same,outcome,[9],inactive
same,outcome,[10],inactive
same,fold change,[3]; [21],0.949 (inactive)
same,fold change,[3]; [22],0.624
same,cell count,[3]; [23],7740
same,cell count,[3]; [24],8150
same,z-score,[4]; [25],-0.217 (inactive)
same,z-score,[4]; [26],0.38
same,luciferase signal,[5],140 AU (inactive)
NC(N)=NC(N)=Nc1ccccc1,inhibition,[11],53.4% and -16.9%
same,score,[12],1.25 and 0.9
same,rescue above control,[13],-3.01 and 7.54
same,cytochrome c release ratio,[14],0.86 and 1.03
same,inhibition of aggregation,[15],72.2% and 69.7%
same,glutamate uptake change,[16],-1.79% and -11.1%
same,inclusion score,[17],2
same,aggregation suppression score,[18],1.39 and 0.87
same,inhibition,[1],-4.29% (inactive)
same,red/green cell ratio (normalised),[2],0.97 (inactive)
same,normalised cell number,[2]; [19],1.24
same,normalised cell number,[2]; [20],1.2
same,fold change,[3]; [21],1 (inactive) and 0.938 (inactive)
same,fold change,[3]; [22],1.38 and 0.627
same,cell count,[3]; [23],9810 and 9310
same,cell count,[3]; [24],9810 and 9920
same,z-score,[6],0.085 (inactive) and -0.065 (inactive)
O=C(/C=C/c1ccc(O)c(O)c1)OCCc1ccccc1,inhibition,[1],14% (inactive)
same,red/green cell ratio (normalised),[2],0.72 (inactive)
same,normalised cell number,[2]; [19],1.3
same,normalised cell number,[2]; [20],0.94
same,fold change,[3]; [21],1.03 (inactive) and 1.01 (inactive) and 1.12 (inactive)
same,luciferase signal,[5],56 AU (inactive)
same,z-score,[6],-1.37 (inactive) and -0.615 (inactive)
c1coc(CNc2ncnc3nc[nH]c23)c1,inhibition,[11],6.38%
same,score,[12],1.14
same,rescue above control,[13],19.9
same,cytochrome c release ratio,[14],1.1
same,inhibition of aggregation,[15],68.2%
same,glutamate uptake change,[16],-3.65%
same,inclusion score,[17],2
same,aggregation suppression score,[18],0.807
same,parasite load remaining,[8],122% (inactive) and 193% (inactive)
same,viability,[8],98% and 74%
same,inhibition,[1],6.86% (inactive)
same,red/green cell ratio (normalised),[2],1.01 (inactive)
same,normalised cell number,[2]; [19],1.05
same,normalised cell number,[2]; [20],1.07
same,outcome,[9],inactive
same,outcome,[10],inactive
same,fold change,[3]; [21],1.04 (inactive) and 1.1 (inactive)
same,fold change,[3]; [22],0.935 and 0.585
same,cell count,[3]; [23],8620 and 8070
same,cell count,[3]; [24],8250 and 7310
same,z-score,[4]; [25],-0.185 (inactive) and -0.0285 (inactive)
same,z-score,[4]; [26],-0.0997 and -0.188
same,luciferase signal,[5],84 AU (inactive)
